Pf growth 96h = inhibits malaria parasite growth, 96 h | P. falciparum luciferase reporter growth, 96 h | Potency, µM (titrated, usually from 28.7 µM), without a hit: top-dose activity change, negative = inhibition, most hits filed as inhibitors | 320,000 tested, 6.9% active; further: potency means the concentration at half of the fitted maximal effect; on the % scale 0 is the no-effect control and ±100 the full control effect
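P. falciparum expressing integrated firefly luciferase grown in erythrocytes (2% hematocrit, 0.05% parasitemia final) with compounds for 96 hours at 37 C, 5% CO2. Growth inhibition read as loss of luminescence after adding luciferase detection reagent.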
Pf growth 48h = inhibits P. falciparum growth in the first generation, 48 h; P. falciparum luciferase growth in erythrocytes, 48 h; Potency, µM (titrated, usually from 28.7 µM), for the others: at the top dose activity change, negative = inhibition, usual class: inhibitors; 310,000 tested, 5.9% active; AID 504832; further: potency means the concentration at half of the fitted maximal effect; on the % scale 0 is the no-effect control and ±100 the full control effect
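A one-generation exposure of luciferase-tagged malaria parasites in RPMI 1640/Albumax erythrocyte culture, 37 C and 5% CO2. Inhibition is inferred from decreased luminescence after adding detection reagent.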
CHX counter = counter-screen hit for Shiga toxin inhibitors, cycloheximide | 300,000 tested, 12% active | max response, % | cell reporter, cycloheximide protein synthesis inhibition counterscreen; in the data active means max response mostly above about 13%, no sharp cut-off; inactive means mostly below about 14%; further: read at 38.3 µM for the half of the compounds with a filed dose; 0% is about no effect
Shiga toxin inh = inhibitors of Shiga toxin in Vero cells; Vero cells, Shiga toxin protein synthesis inhibition reporter; inhibition, % at 38.7 µM; 290,000 tested, 9.2% active; in the data active means inhibition mostly above about 28%, no sharp cut-off; inactive means mostly below about 43%; further: 0% is about no effect
Sm TGR block = blocks Schistosoma mansoni thioredoxin glutathione reductase | Q962Y6 | purified TGR, DTNB reduction, TNB absorbance 405 nm | Potency, µM (top dose mostly 114 µM), for the others: at the highest dose activity change, negative = inhibition, hits mostly inhibitors | 360,000 tested, 3% active | AID 485364; further: potency means the concentration at half of the fitted maximal effect; on the % scale 0 is the no-effect control and ±100 the full control effect; nearly all actives have a fitted effect of over 60% in size
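First, TGR (20 nM dispensed) and NADPH were mixed with compound. Second, a 15 min room-temperature incubation followed. Third, further NADPH and then DTNB were added to start the reaction. Finally, TNB absorbance was monitored kinetically.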
NS1 inh = influenza NS1 inhibition; Potency, µM (top dose mostly 46.1 µM), inactives show at the highest dose activity, positive = more growth; 270,000 tested, 0.4% active; calls by dose curve; further: potency means the concentration at half of the fitted maximal effect; actives are rising curves; nearly all actives have a fitted effect of over 50% in size
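OD600 was taken as the measure of yeast growth restored by compound in an NS1-expressing S. cerevisiae strain. Cells had been washed out of glucose medium and diluted 1:100 into galactose -URA medium, pH 6.0.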
An asterisk follows results filed as active; ? = inconclusive; · = no result given; + = active, no number; [ ] = remark or other dose. Most compounds without a hit are left out; they make up all but 21% or so of the library. Unless noted, the call rests on the fitted dose curve; in most records, active means well fitted curve in the direction sought with a large enough effect; inconclusive means small, poorly fitted or top-dose-only effect, or another doubt; inactive means no such curve, though single readings can be large; an effect the other way counts as inactive or inconclusive.

SMILES	Pf growth 96h	Pf growth 48h	CHX counter	Shiga toxin inh	Sm TGR block	NS1 inh
C[C@H](NC(=O)c1ccc(Cl)cc1)C(=O)NCCc1ccc(S(N)(=O)=O)cc1	5%	21%	-6	-11	-1%	·
CC1=CC(=C(C#N)C#N)C=C(C)N1Cc1ccccc1	4.7µM*	?	7	18	8%	·
Cc1ccc(S(=O)(=O)Nc2ccc(-c3nc4cc(NS(=O)(=O)c5ccc(C)cc5)ccc4o3)cc2)cc1	4.1µM*	·	-2	-5	-6%	10%
O=C1NC(c2ccccc2)=C(c2nc3ccccc3s2)C(c2ccc(F)cc2)N1 (stereo not drawn)	13µM*	-52%	0	-16	5%	-5%
O=C(CSc1nnc(CNC(=O)C23CC4CC(CC(C4)C2)C3)n1-c1ccc(F)cc1)Nc1ccccc1	?	?	-3	-17	4%	-24%
Cn1c(SCC(=O)c2ccccc2)nnc1-c1ccccn1	40%	59%	53*	113*	-1%	0%
Cc1ccc(C(=O)N2CCN(c3ccc(N4CCOCC4)nn3)CC2)cc1C	5.2µM*	-15%	·	·	-8%	·
CC(C)OC(=O)NCCOC(=O)Nc1ccc(Cl)c(Cl)c1	53%	?	6	11	-8%	-52%
CC(=O)c1cccc(NC(=O)Cc2ccc(NC(=O)N3CCCCc4ccccc43)cc2)c1	·	·	·	·	-1%	·
O=C(c1cccc(S(=O)(=O)N2CCOCC2)c1)N(CCc1ccccc1)Cc1ccccc1	?	?	·	·	0%	·
Cc1ccc2nc(-c3ccc(SCC(=O)N4CCc5ccccc54)nc3)[nH]c2c1	12%	?	56*	121*	-5%	16%
OC(CCN1CCOCC1)(c1ccc(Cl)cc1)C1CCCCC1 (stereo not drawn)	5%	?	-4	-9	?	-20%
Cn1c(C(=O)Nc2ccc3c(c2)OCO3)cc2sccc21	·	-9%	39	92*	0%	-65%
O=C(NNC(=O)c1cc2ccccc2o1)c1ccc(F)cc1	73%	54%	·	·	2%	·
COc1ccc(OC)c(S(=O)(=O)Nc2c(C)n(C)n(-c3ccccc3)c2=O)c1	15µM*	-7%	1	-7	-16%	9%
COc1ccc(C(CNC(=O)C(C)c2ccc3cc(OC)ccc3c2)N(C)C)cc1 (stereo not drawn)	?	?	4	18	-29%	-3%
Cc1ccc(CNC(=O)C(=O)NCCC2CCCCN2S(=O)(=O)c2ccccc2)cc1 (stereo not drawn)	?	-32%	·	·	0%	·
CCCc1c(O)nc(SCC(=O)O)[nH]c1=O	?	28%	-1	9	9%	0%
Cc1nc2ccc(S(=O)(=O)Nc3cc(-c4nc5cccnc5s4)ccc3C)cc2s1	104%	153%	75*	85*	-7%	-25%
CCOC(=O)c1nnn(CC(=O)N2N=C(c3cc(C)ccc3C)CC2c2ccc(OC)cc2)c1C(=O)OCC (stereo not drawn)	9.3µM*	15µM*	-6	-9	12%	15%
CC(NC(=O)c1ccc(Cl)cc1)C(=O)NC1=NCCS1 (stereo not drawn)	66%	17%	-2	5	5%	-47%
O=C(Nc1ccc2c(c1)OCO2)N1CCN(c2ccccc2)CC1	-11%	-6%	10	21	0%	6%
CCn1c(SCC(=O)N2c3ccccc3Sc3ccccc32)nnc1-c1ccco1	-12%	?	1	-7	14µM*	2%[9.22 µM]
COc1cc(-c2cc3n(C)c(C)c(CCC(=O)NCc4ccccc4)c(=O)n3n2)cc(OC)c1OC	·	·	·	·	10%	·
CCCc1nnc(NC(=O)CCC(=O)N2CCC(Cc3ccccc3)CC2)s1	?	2%	-6	-13	0%	4%
SMILES	Pf growth 96h	Pf growth 48h	CHX counter	Shiga toxin inh	Sm TGR block	NS1 inh
CSc1ccc(CNC(=O)c2cc3cc(S(=O)(=O)N4CCCCC4)ccc3n2C)cc1	·	·	·	·	2%	·
CCc1ccc(CNc2ccc3c(c2)ncn3C(C)(C)C)cc1	-27%	-15%	40*	94*	-1%	-2%
O=C(Nc1ccccn1)C1CCN(S(=O)(=O)c2ccc(Cl)cc2)CC1	-26%	?	·	·	1%	·
Cc1nc(C)c(-c2csc(N)n2)s1	0.33µM*	-12%	-1	-10	1%	3%
Cc1ccc(-c2nc3cnccn3c2Nc2ccc3c(c2)OCCO3)o1	0%	-11%	34*	22*	?	-11%
O=C(O)c1coc2ccccc12	·	24%	-1	-7	3%	-5%
CCOc1ccccc1N(CC(=O)O)S(=O)(=O)c1ccccc1	·	16%	-1	-9	5%	7%[9.22 µM]
O=C(Nc1ccc(Oc2cccnc2)cc1)c1cccc([N+](=O)[O-])c1	-4%	59%	16*	44*	-2%	-7%
COCCCNC(=S)Nc1ccc(N2CCCCC2)cc1	40%	7%	13	84*	-18%	·
CCOC(=O)c1cc2c(=O)n3ccccc3nc2n(Cc2ccco2)c1=NC(=O)c1cc(C)cc(C)c1	·	·	·	·	-16%	·
COc1ccc(OC)c(CN2CCN(C(=O)CCNC(=O)c3ccc(Br)cc3)CC2)c1	0%	-6%	·	·	-10%	·
CCc1ccc(N(CC(=O)NC2CCCCC2)S(=O)(=O)c2c(C)noc2C)cc1	1.9µM*	·	-1	2	0%	5%
Cc1c(Cl)cnc(NC(=O)COC(=O)/C=C/c2ccco2)c1Cl	44%	31%	·	·	10µM*	·
COc1ccc(C(=O)N(CCc2ccccc2)Cc2ccccc2)cc1S(=O)(=O)N1CCOCC1	8.3µM*	?	·	·	-2%	·
CCCCN(CC)CCNC(=O)CN1C(=O)COc2ccc(S(=O)(=O)N3CCOCC3)cc21	·	·	·	·	-3%	·
C/C(=N/NC(=O)CNC(=O)/C=C/c1ccco1)c1ccc(Cl)cc1	?	58%	-1	-12	8.9µM*	5%
O=C(c1cc(-c2ccco2)on1)N1CCCc2ccccc21	-19%	51%	16*	105*	?	-49%
COc1cc(C(=O)Nc2ccc3c(c2)OCCO3)c(-n2cnnn2)cc1OC	29%	28%	-3	-13	11%	3%
COc1ccccc1C(=O)NC1(C(F)(F)F)C(=O)Nc2c1c(=O)[nH]c(=O)n2CCc1ccccc1 (stereo not drawn)	·	·	·	·	7%	·
Nc1c(C(=O)c2ccc(Cl)cc2)sc2nc3c(cc12)CCC3	?	37%	32*	26	4%	4%
CCOc1ccccc1Nc1nc2ccccc2[nH]1	·	?	17*	22	6%	-12%
Cc1ccc(C(=O)OCC(=O)N2CCCC2)cc1	103%	101%	43*	47*	-12%	0%
Cc1cc(C)c2ccc(Cl)cc2n1	23%	5%	-1	1	-4%	-3%

Screens deposited in PubChem by National Center for Advancing Translational Sciences (NCATS).
